Test results taken from the supplement of paper PMC3334620.
Over roughly 33,000 sequences, “E-score (-0.5 to 0.5)” has its median near -0.016; the highest 2% begin near 0.3. Shown is part of a subset that was picked to be rich in the highest values.

Molecular target: T1, Yer184c (UniProt P39961)
T1 sequence: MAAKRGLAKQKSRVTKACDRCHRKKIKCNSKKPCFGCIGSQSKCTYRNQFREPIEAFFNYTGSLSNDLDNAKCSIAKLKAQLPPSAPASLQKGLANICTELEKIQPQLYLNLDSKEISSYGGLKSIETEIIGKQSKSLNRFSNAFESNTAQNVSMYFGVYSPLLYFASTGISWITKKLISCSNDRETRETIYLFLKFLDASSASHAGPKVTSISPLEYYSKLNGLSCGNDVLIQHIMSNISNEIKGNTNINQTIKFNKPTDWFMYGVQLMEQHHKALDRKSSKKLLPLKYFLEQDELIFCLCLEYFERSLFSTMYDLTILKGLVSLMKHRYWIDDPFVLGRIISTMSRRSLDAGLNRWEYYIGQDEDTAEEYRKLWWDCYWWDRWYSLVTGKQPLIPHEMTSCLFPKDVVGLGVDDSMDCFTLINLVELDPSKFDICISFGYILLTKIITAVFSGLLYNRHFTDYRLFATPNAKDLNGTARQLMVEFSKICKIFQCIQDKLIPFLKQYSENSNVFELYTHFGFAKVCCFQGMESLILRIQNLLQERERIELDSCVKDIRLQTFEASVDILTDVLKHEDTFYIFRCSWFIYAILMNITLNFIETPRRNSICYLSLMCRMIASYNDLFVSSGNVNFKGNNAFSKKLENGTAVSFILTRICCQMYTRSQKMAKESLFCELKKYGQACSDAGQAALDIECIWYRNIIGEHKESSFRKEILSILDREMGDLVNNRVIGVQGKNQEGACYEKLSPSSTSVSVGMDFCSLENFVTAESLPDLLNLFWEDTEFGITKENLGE
Test: PBM E-score (8-mer binding enrichment) (E-score (-0.5 to 0.5)); higher = stronger / more preferred TF binding
Conditions: protein concentration: 100 nM; construct: GST-full length
Summary of the method: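 The E-score, a modified Wilcoxon-Mann-Whitney statistic, was computed by the Universal PBM Analysis Suite for every ungapped eight-base word pooled with its reverse complement. Scans behind it were normalised with masliner after bound GST-tagged yeast transcription factors were detected with fluorescent anti-GST. The proteins, at about 100-200 nM, had been applied to universal all-10-mer Agilent arrays made double-stranded by primer extension.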

Sequence	PBM E-score
CGGGCCCG	0.351
TATTCTAA	0.181
ACCGAAGC	0.1
GCTGGAAA	0.133
TCCCCGGA	0.224
AGTCGTGG	-0.191
GTATAAAA	0.325
ACCATTCC	0.0171
CCTGGTTC	-0.0462
CCGACTTC	-0.243
GCGGCGGA	0.193
CAAATCGC	-0.0704
GCAAGGGC	-0.274
AATGGCCA	-0.256
GATTTGTA	0.103
CGCCCGGA	0.264
GCTTCGCA	-0.163
GCGGATGA	0.125
CCTCGGAC	0.17
ATAACAAA	0.357
AAAATCCA	-0.0451
CCCGAAGA	0.105
AGTATATA	0.334
AATCCGGC	0.3
ATCCGGAC	0.322

Sequence	PBM E-score
ATCGGCAA	0.246
GTGCCGGA	0.305
ACTCTTCT	-0.0645
CCCGGAAG	0.259
CAAATTAA	0.0386
ATGCCGTC	0.0209
GAACGCGC	0.163
GCGCGGAA	0.138
ATACCGAC	0.0349
CCGGCATC	0.322
GCGGACCA	0.243
AGGCCGGC	0.265
CACTCGGC	0.331
GGCAGGTA	-0.0757
CAGATCCG	0.317
AGGCCGAC	0.0134
GCTTCGTA	-0.148
TACAATAA	0.14
CCCGAAAA	0.263
ACCCGGAT	0.185
AGCACTCG	-0.0898
ATTAGCGC	0.056
GTTTCCGA	0.286
CCGAATCC	0.322
CACGGATA	0.332

Sequence	PBM E-score
CTCTCGGC	0.238
CCTTCTAG	-0.237
GTCCCGGA	0.318
CTTCCGAA	0.39
CCCGAACA	0.0635
AGATTCAC	-0.157
CCACCGGG	-0.00255
CGGAGCGC	0.107
CGAATTTC	0.276
ATTTCCAG	0.0278
ATCGGTCC	0.0402
CCGGCATA	0.291
ATCGGCGC	0.275
GCCCATCC	-0.224
CGGACCGA	0.402
AATGCCGT	0.304
GTTTAAAA	0.162
TTTATAAA	0.348
GAATCGGA	0.318
CGGCATTA	0.416
TGCGGCAA	0.0333
ACCGGCAA	0.222
ACGGATGC	0.203
TAGTATGA	0.129
CCATTAAG	-0.0869

Sequence	PBM E-score
CCCTCCGG	0.1
GGCCGGCC	0.384
AGGTGAAC	-0.112
AATATCCA	0.17
CGCCCGCA	-0.0897
AACCCGAA	0.14
ATAATTAA	0.323
ATTGCAAC	0.0297
AGGTCCGA	0.197
TGCAAAAA	0.00535
CGGGAAGA	0.315
GCCGTAAA	0.339
CACCGGGA	0.152
CCGCGGCA	0.409
AGGCTAAA	-0.0661
TCTCGGCA	0.35
CATGCCCG	0.0955
CACCAACA	-0.23
CGCGGAAA	0.325
AAATAAAG	0.045
TCTATGAA	0.112
CTGAATAA	0.134
AACAAGAC	0.105
ATATAAAC	0.17
CATGGTAC	-0.223

Sequence	PBM E-score
CGGCCTTC	0.33
CTCGGCAA	0.319
AACCGGCG	0.306
TCGGAAAA	0.382
CCCCAGGG	-0.297
AAGCCGCA	0.161
GAACCGGC	0.18
GAGCCGGC	0.406
AGGAGCCG	0.0636
TCCCGAAA	0.196
CGTCAACC	-0.137
AAAGAGCG	0.00323
ACCGCGGG	0.291
CGCCGACA	0.18
AGTCTAGG	-0.144
AGGAAATA	0.249
CATCCGGC	0.358
ACGTTGCT	-0.0994
CAGGATGC	-0.0823
ACGGCCGG	0.372
GTTAGCTA	-0.119
AACCTAAG	-0.181
TGCCGACA	0.222
TCGCTCAA	0.047
AACCGAAA	0.345

Sequence	PBM E-score
ACGGACCA	0.327
CCCGAGCC	0.155
AGAAATTC	0.077
ACTCGGAA	0.341
CCGCCGAA	0.313
CCGAGCCA	0.219
ATACTCCG	0.321
GTCCCCGA	-0.142
ATCCATAA	0.168
GGGCCGAA	0.243
CGTTCGGC	0.27
CATTTCGC	0.0218
ATACCGGA	0.237
CATTCCGC	-0.0761
AATGTTGT	-2e-05
CGACTAAG	-0.0168
TACGTCTA	-0.127
CCCATTCC	-0.258
AAGTCTAA	-0.093
TCATTAAA	0.343
CTCCGAGC	0.271
TATTCGCA	0.0122
ACTAGCAC	-0.174
GGACGCCC	-0.106
CTATTGCC	-0.131

Sequence	PBM E-score
CGGGGATA	0.0634
GAGATTCC	0.0978
AAAATTAA	0.168
AGAGGTTG	-0.19
AGGATCAA	0.14
GTCATTCA	0.0449
CCCCGGAG	0.135
GATGCCGC	0.106
ATCGGAGA	0.216
AAGTCTCT	-0.246
CCCCAGGA	-0.372
GCCGAAAA	0.439
AACTCCGC	-0.0142
GTGCCAAA	-0.00899
GGTAAGCA	-0.146
GTATATAC	-0.0816
GCCGGCGA	0.311
CCGGAACC	0.363
GTTCCGTA	0.276
GCATTGCC	-0.0318
AACCGGAA	0.34
AAAATGTA	-0.017
ATCGCCGA	0.365
CAGCCCTA	-0.0337
CCTCGGCA	0.367

Sequence	PBM E-score
ATCCTTGA	0.0411
CCGTTCCG	0.304
CTAATATA	0.118
GCTCGGAC	0.187
CAGCCTCG	-0.0314
CACGGCAG	0.0946
CATAAAAA	0.252
TCCGTAAA	0.303
CCTCGGAA	0.28
CTGGCTCA	-0.00502
ACCCCACC	0.0874
CGGAACCA	0.338
AAGTTCCG	0.307
AACAAGAA	0.257
AGCATATG	-0.242
ACGGCCAA	0.192
TTGGAAAA	0.134
TACCAAAA	0.0716
ACTGTTGA	-0.0706
CCCCATCG	-0.0742
AAAATTTA	0.228
GACCGGAC	0.245
CTCCGGAC	0.328
TAAACGGA	0.311
CCCGCCGA	0.193

Sequence	PBM E-score
ATTCGGTG	0.155
TGCAAGCA	-0.0504
AATTCCCT	-0.0636
CATTCGGG	0.141
CGCCGAGA	0.346
CCTCAGCC	-0.233
ATTTGCCG	0.306
GGCCGAGA	0.348
GCGGCTGA	-0.0974
AAGTTCCT	0.0951
CAGGGCTC	-0.226
CGATTTCC	0.214
GATCCGTA	0.17
CCGCGGGC	0.25
GACCGGAA	0.232
CGGAACTC	0.202
AGTTACGA	0.107
GCACGGAA	0.159
CCACAAGC	-0.273
GCCGTTAA	0.169
CCCGCGGC	0.35
CAATTTGC	-0.0817
CAAAATTA	0.212
AGCGGAAA	0.27
ACGTTCCG	0.0307

Sequence	PBM E-score
ACGAACAA	0.275
CTCCGGCA	0.359
ATCCGCAG	0.123
GTCTCAAC	-0.0423
GAGGCTGA	-0.172
CTCGGAAC	0.358
TGTTTAAA	0.0737
ACGGTAAG	-0.00751
AACCGAAG	0.259
CCCGAATA	0.196
ATTCCCAC	-0.171
CGTTTCAC	0.135
GCCAGATA	-0.0238
CCGGCAAG	0.331
CTCGGAGA	0.252
GCTCGGCA	0.288
AACCAACG	-0.0237
ACGGCAAG	0.0759
AGCCGGCG	0.372
CCTTCTTC	-0.19
AAATATGT	0.304
AACGGAGC	-0.0449
AATTTTCG	0.092
TAGACCGA	0.105
CGCGTTGA	-0.00366

Sequence	PBM E-score
AATTTCCC	0.0065
CCAATCGC	-0.072
GTGAGGGA	-0.252
ATAATATA	0.323
ACCGGCCG	0.413
ACCGAAGT	0.136
TATATATA	0.424
AACGCCTG	-0.104
ATTTGGCA	0.0517
CCGGCCTA	0.28
ATTTCTCG	0.308
ACAAGCGA	-0.015
GCTATAAC	-0.00042
AAACCGGC	0.313
CATCGGCC	0.115
ATTAAAAC	0.286
CGAGCTCA	0.144
CACGGATC	0.256
GAACATTC	0.102
CACTTCTC	-0.119
CCCACCTA	-0.241
GTTCGGAA	0.402
ACCGCGGA	0.314
AATGCCGG	0.35
AAATAAAA	0.0817

Sequence	PBM E-score
CGGAGCCC	-0.177
TAAAGCGA	0.0559
AATTAATA	0.407
CTTCCGTC	0.209
CGCGGCGC	0.259
GCGAATGA	0.149
GGTATCAA	-0.0802
AGGGGCTC	-0.341
CTTCGGGA	0.171
TCGGATAA	0.379
GTATCCTA	-0.0431
AGAGACCG	-0.00169
AATATTCG	0.0897
ATGGTTTC	0.0728
ACCCGGGA	0.367
CCAACGTA	-0.105
ATTTCGCA	0.24
CTCTCCCA	-0.211
TATATACA	0.164
ATCTTCGA	-0.0159
CTTTAGTA	-0.0339
ACCGAACA	0.259
GGTTACAA	0.23
ACCGAGAA	0.282
ATATATCG	0.312

Sequence	PBM E-score
CGGGCTTA	0.157
CGGCTAGC	0.24
ATGGCCCG	-0.0155
ATACTCGA	-0.0376
CGGGGAAG	0.0845
CGGAACCC	0.279
ATTTTTAA	0.333
TACGGATA	0.195
CCATCCGG	0.143
ATCCGAGA	0.252
ACGCCGTG	0.0103
CTCCGGGA	0.205
ACGGATCG	0.0937
GCGGAGTA	0.0105
AGCACCAT	-0.291
ACTTCGGC	0.269
ATGGAGAG	-0.0917
ATCCCTAG	-0.0477
CGGCCGGC	0.42
CATGAGGG	-0.212
AGCTACCT	-0.0785
CAGGGAAA	0.0066
AAACGCCA	0.089
AGTCGCAA	-0.0383
CTAAATTA	0.202

Sequence	PBM E-score
ATGCCGGG	0.244
CAAGCTGG	-0.129
GTCAACGA	-0.0301
GTGATAAA	0.179
AGACTAAG	-0.0179
ACCGTAAA	0.0422
CTTGCCGA	0.22
ATAACAAG	0.209
AGGCCTTC	-0.0978
ACTCGATA	0.0187
CACGGCCA	0.131
AGTTAACC	-0.0162
CCTGCGAG	0.00158
CCGCCGTA	0.075
ACACTGGA	0.0234
ACAGCCGG	0.343
TAGCAGAA	0.0545
GTCGGACA	0.193
CTATAACA	-0.0394
